Screening results (PubChem BioAssay)
PrP 5UTR inh = inhibition of PrP 5' UTR reporter expression | cell-based PrP 5' UTR mRNA reporter, plate reader | inhibition, % (test concentration not listed) | 0.35% of 340,000 active | AID 488862; in the data active = inhibition above about 52%; note: 0 = median of the neutral control wells
Y pestis TopoI = inhibitors of Yersinia pestis topoisomerase I | AID 504884 | activity, % at 10 µM | 0.064% of 360,000 active | Y. pestis Topo-I cleavage product accumulation, plate reader; in the data active = activity above about 50%, passing the limit was not always enough
Vc quorum ag = inducers of Vibrio cholerae quorum light production without autoinducers. V. cholerae BH1578 lux reporter, luminescence, 6 h. activation, % at 18.7 µM. 0.16% of 350,000 active; in the data active = activation mostly above about 9.7%, no sharp cut-off
TcdB inh = TcdB glycohydrolase inhibition; P18177; TcdB glycohydrolase enzymatic assay, plate reader; inhibition, % at 9.99 µM; 0.24% of 350,000 active; AID 652162; in the data active = inhibition above about 10%
Mtb UGM inh = blocks M. tuberculosis UGM enzyme. P9WIQ1. purified UGM, fluorescence polarization probe displacement. inhibition, % at 10 µM. 0.06% of 320,000 active. AID 504406; in the data active = inhibition above about 10%, passing the limit was not always enough
Target sequence (P9WIQ1 whole entry, looked up): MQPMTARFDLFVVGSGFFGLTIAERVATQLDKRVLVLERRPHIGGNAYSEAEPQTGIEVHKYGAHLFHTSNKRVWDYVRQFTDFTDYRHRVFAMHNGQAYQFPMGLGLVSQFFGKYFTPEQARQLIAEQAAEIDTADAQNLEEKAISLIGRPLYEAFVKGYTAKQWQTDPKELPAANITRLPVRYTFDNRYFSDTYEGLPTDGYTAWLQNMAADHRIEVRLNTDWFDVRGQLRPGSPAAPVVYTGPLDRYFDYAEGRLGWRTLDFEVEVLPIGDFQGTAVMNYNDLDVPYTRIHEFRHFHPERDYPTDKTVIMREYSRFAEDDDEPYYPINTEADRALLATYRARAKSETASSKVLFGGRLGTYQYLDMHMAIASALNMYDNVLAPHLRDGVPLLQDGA
* = called active by the depositor; i = inactive; . = not tested or not shown; + = active, no number. Most compounds without a hit are left out; they make up all but 0.65% or so of the library.

SMILES	PrP 5UTR inh	Y pestis TopoI	Vc quorum ag	TcdB inh	Mtb UGM inh
C[C@@H]1CN([C@@H](C)CO)C(=O)c2cc(NC(=O)Cc3cn(C)c4ccccc34)ccc2O[C@H]1CN(C)C(=O)Nc1ccccc1	.	.	.	-1	.
C[C@H](CO)N1C[C@H](C)[C@H](CN(C)C(=O)Nc2ccccc2)OCc2cn(nn2)CCCC1=O	.	.	.	1	.
CC(C)n1cnc2c(Nc3cccc(Cl)c3)nc(NCCCO)nc21	10	3	1	2	-1
Cc1cc(C)c2cc(C)c3nnc(SCC(=O)NCc4ccc5c(c4)OCO5)n3c2c1	-6	12	0	.	0
C[C@H]1CCCCO[C@@H](CN(C)C(=O)Cc2ccccc2)[C@@H](C)CN([C@@H](C)CO)C(=O)c2cc(NS(=O)(=O)c3cn(C)cn3)ccc2O1	.	.	.	1	.
CCOc1ccc2c(c1)C(C)=CC(C)(C)N2S(=O)(=O)c1ccc(NC(C)=O)cc1	78*	32	-1	0	1
Clc1ccc(SCc2cc(-c3ccccc3)on2)cc1	-1	24	-1	.	2
Cc1cccn2c(=O)nc(SCC(=O)c3ccc(Cl)cc3)nc12	1	2	89*	0	-2
CCC(=O)N1CC[C@@H]2[C@H]1c1cc(-c3ccccc3)ccc1N(C)[C@@H]2CO	.	.	.	1	.
Cc1cccc(-c2n[nH]c(=S)n2/N=C/C=C/c2ccco2)c1	-30	-6	0	10*	0
Cc1cc(=O)n2nc(N3CCCC(C(=O)N4CCc5ccccc54)C3)sc2n1 (stereo not given)	-5	13	17*	.	0
C[C@@H]1CCCCO[C@@H](CN(C)S(=O)(=O)c2cn(C)cn2)[C@@H](C)CN([C@H](C)CO)C(=O)c2cc(NS(=O)(=O)c3cccs3)ccc2O1	.	.	.	0	.
COC(=O)/C=C/C(=O)Nc1ccc(O)c(Cl)c1	-17	-13	0	31*	0
CC(OC(=O)C1CCN(c2ccc(C(F)(F)F)cn2)CC1)C(=O)c1ccccc1 (stereo not given)	9	26	-6	2	1
COc1ccccc1N1CCN(C2CCCN(C(=O)CCC(=O)N(C)C)C2)CC1 (stereo not given)	-14	5	i	1	10*
CN1c2ccc(-c3ccccc3)cc2[C@H]2[C@H](CCN2C(=O)CN2CCOCC2)[C@@H]1CO	.	.	.	-1	.
CC(C)(C)c1cc[n+](-c2[nH]c(=O)sc2/C=N/NC([S-])=Nc2ccccc2)cc1	-1	-5	-1	-3	18*
C=CC(=O)Nc1cccc(Nc2nc(N[C@H]3CC[C@H](N(C)C)CC3)nc3c2ncn3C(C)C)c1	71*	-15	i	.	.
Cc1ccc(NC(=O)/C(=C\c2cccs2)NC(=O)c2ccccc2)cc1	-4	2	-3	.	0
CC(=O)C[C@H]1c2ccccc2S(=O)(=O)N1C1CCCCC1	-5	2	i	14*	3
Cc1ccc(C(=O)CNc2cccc(Cl)c2)cc1	-22	65*	i	.	0
CCCCC[C@H]1CCCCC[C@H](O)C[C@H](O)[C@@H](O)/C=C/C(=O)O1	.	.	.	1	.
NC(=O)C[n+]1cccc2ccccc21	-47	8	i	1	11*
COc1cccc(OCC(=O)NC2CCCCCC2)c1	-28	4	-1	2	-2
CO[C@@]12[C@H](COC(N)=O)C3=C(C(=O)C(C)=C(N)C3=O)N1C[C@@H]1N[C@@H]12	-7	-6	58*	1	-2
SMILES	PrP 5UTR inh	Y pestis TopoI	Vc quorum ag	TcdB inh	Mtb UGM inh
CN(C)c1ccc(/C=C/c2cccc[n+]2[O-])cc1	-85	-4	0	13*	4
CCNC(=S)N(Cc1ccc2c(c1)OCO2)C1CC(=O)N(c2ccc(OC)cc2)C1=O (stereo not given)	1	-4	50*	.	-7
CC(=O)N[C@@H](Cc1c[nH]c2ccccc12)C(=O)OCC(=O)Nc1ccc2c(c1)OCO2	-8	-4	i	1	.
CC(=O)N1CC[C@@H]2[C@@H](CO)Nc3ccc(-c4ccccc4)cc3[C@@H]21	.	.	.	11*	.
Cc1cc(NC(=O)CCCN2C(=O)c3cccc4cccc(c34)C2=O)no1	-10	0	1	11*	-4
COc1ccccc1N(CCC#N)C(=O)CSc1nc(-c2ccccc2)cn1N	-6	5	29*	.	1
COc1ccc(C(=O)/C=C/c2ccc(O)cc2)c2c1CC(O)C(C)(C)O2 (stereo not given)	3	0	0	23*	.
COc1ccc(S(=O)(=O)N2CCOCC2)cc1NC(=O)COC(=O)c1[nH]c(C)c(C(C)=O)c1C	-5	14	-1	13*	-1
CCC(=O)N1CC[C@@H]2[C@@H](CO)N(C)c3ccc(-c4ccccc4)cc3[C@@H]21	.	.	.	21*	.
Cc1cc(C)c2nc(Cl)c(C3NC(=O)c4ccccc4N3)cc2c1 (stereo not given)	-30	-1	i	-1	0
COc1ccc(N=CC2=C(Nc3ccc(OC)cc3)c3c(C)nn(-c4ccccn4)c3CC2)cc1	.	.	.	.	14*
O=C(COC(=O)C1CCN(c2ccc(C(F)(F)F)cn2)CC1)c1ccccc1Cl	-21	52*	-1	6	-1
COc1cc2ccccc2cc1C(=O)OCC(=O)N(CC(C)C)c1c(N)n(Cc2ccccc2)c(=O)[nH]c1=O	-21	71*	-1	2	-1
Cc1ccc(-n2c(SCC(=O)O)nc3c(sc(=S)n3-c3ccc(C)c(C)c3)c2=O)cc1	-5	0	i	30*	-1
O=C(NC1CCCCC1)C(=O)c1c(-c2ccccc2)[nH]c2ccccc12	-15	2	+	-1	0
CCCC(=O)Nc1ccc2c(c1)C(=O)N(C)C[C@@H](OC)[C@H](C)CN(C(=O)c1ccncc1)[C@@H](C)CO2	.	.	.	0	.
O=C(c1ccc(F)cc1)N1C[C@H]2[C@@H](c3ccccc31)[C@@H](CO)N2C(=O)c1ccccc1	.	.	.	-1	.
C/C=C/c1ccccc1[C@@H]1[C@@H](CO)N(C(C)=O)[C@H]1C#N	.	.	.	1	.
CO[C@H]1CN(C)C(=O)c2cc(NC(=O)c3ccc(F)cc3)ccc2OC[C@H](C)N(C(C)=O)C[C@H]1C	.	.	.	-1	.
COc1ccc(NC(=O)N(C)C[C@@H]2Oc3ccc(NC(=O)CCN4CCOCC4)cc3C(=O)N([C@H](C)CO)C[C@H]2C)cc1	.	.	.	0	.
COCC(=O)N1CC[C@@H]2[C@H]1c1cc(-c3cccc(OC)c3)ccc1N(C)[C@H]2CO	.	.	.	13*	.
CCOC(=O)Nc1ccc(Oc2ccccc2)cc1	-41	-10	-4	.	-2
CC(=O)N(C)C[C@H]1Oc2cc(C#CCC3CCCC3)ccc2S(=O)(=O)N([C@H](C)CO)C[C@@H]1C	.	.	.	2	.
CCNC(=O)[C@@H]1[C@@H](CO)[C@@H]2Cn3c(ccc(-c4cccc(OC)c4)c3=O)[C@@H]2N1Cc1nccs1	.	.	.	1	.
CC=Cc1ccc2n(c1=O)C[C@H]1[C@H](CO)[C@@H](C(=O)N3CCCCC3)N(C(=O)CC)[C@@H]21 (mixture of isomers)	.	.	.	1	.
C[C@@H]1CN([C@@H](C)CO)C(=O)Cc2cc(NS(=O)(=O)c3ccccc3)ccc2O[C@H]1CN(C)C(=O)Nc1ccc(C(F)(F)F)cc1	.	.	.	-7	.
COc1ccc2nc(C)cc(SCC(=O)O)c2c1	-12	1	0	0	1
O=S(=O)(c1ccc(SCc2ccc(Cl)cc2)nc1)N1CCCC1	-11	53*	i	-7	-2
